Legend:
Assay in all cases: PBM binding z-score (relative to random genomic background probes); higher = stronger binding; sequences stand for … in GC…GCGATTGACAGCGTAGAATGAAGG
[1] = system: PPARg:RXRa DBDmut IVT, anti-RXR (DBD mutation: RXRa K156A/R161A, NR concentration 270 nM, RXRa partner concentration 90 nM)
Method in brief: (§1)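 Probes were double-stranded and carried 34-nt variable regions with direct-repeat seeds, single-nucleotide variants, half-site ablations and random human genomic background sequences, printed on custom Agilent 4×180K protein-binding microarrays. Arrays were incubated 1 h with ligand-free nuclear receptor dimers in PBS pH 7.4, 2% milk, 0.02% Triton X-100, 1 mM DTT, 0.2 mg/mL BSA and 0.4 mg/ml salmon testes DNA. Antibodies against each partner (one per run) detected binding, and scanned fluorescence was regression-normalized. Binding z-scores use the random background probes as reference.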

[2] = system: PPARg:RXRa IVT, anti-PPARg (NR concentration 270 nM, RXRa partner concentration 90 nM)
Method in brief: as §1

[3] = system: PPARg DBDmut:RXRa IVT, anti-PPARg (DBD mutation: PPARg1 K132A/R137A, NR concentration 270 nM, RXRa partner concentration 90 nM)
Method in brief: as §1

[4] = system: PPARg DBDmut IVT, anti-PPARg (DBD mutation: PPARg1 K132A/R137A, NR concentration 270 nM)
Method in brief: as §1

[5] = system: PPARg homodimer (NR concentration 180 nM)
Method in brief: as §1

[6] = system: PXR:RXRa (NR concentration 270 nM, RXRa partner concentration 90 nM)
Method in brief: as §1

[7] = system: PXR homodimer (NR concentration 270 nM)
Method in brief: as §1

[8] = system: RARa:RXR (NR concentration 270 nM, RXRa partner concentration 90 nM)
Method in brief: as §1

[9] = system: RARa homodimer (NR concentration 270 nM)
Method in brief: as §1

[10] = system: RARb:RXRa (NR concentration 270 nM, RXRa partner concentration 90 nM)
Method in brief: as §1

[11] = system: RARb homodimer (NR concentration 270 nM)
Method in brief: as §1

[12] = system: RARg:RXRa (NR concentration 270 nM, RXRa partner concentration 90 nM)
Method in brief: as §1

[13] = system: RARg homodimer (NR concentration 270 nM)
Method in brief: as §1

[14] = system: RXRa DBDmut IVT, anti-RXR (DBD mutation: RXRa K156A/R161A, NR concentration 90 nM)
Method in brief: as §1

[15] = system: THRa:RXRa (NR concentration 90 nM, RXRa partner concentration 90 nM)
Method in brief: as §1

[16] = system: THRa homodimer (NR concentration 90 nM)
Method in brief: as §1

[17] = system: VDR homodimer (NR concentration 270 nM)
Method in brief: as §1

[18] = system: RXRa homodimer (NR concentration 180 nM)
Method in brief: as §1

[19] = system: VDR:RXRa (NR concentration 270 nM, RXRa partner concentration 90 nM)
Method in brief: as §1

Sequence | PBM binding z-score [1] | PBM binding z-score [2] | PBM binding z-score [3] | PBM binding z-score [4] | PBM binding z-score [5] | PBM binding z-score [6] | PBM binding z-score [7] | PBM binding z-score [8] | PBM binding z-score [9] | PBM binding z-score [10] | PBM binding z-score [11] | PBM binding z-score [12] | PBM binding z-score [13] | PBM binding z-score [14] | PBM binding z-score [15] | PBM binding z-score [16] | PBM binding z-score [17] | PBM binding z-score [18] | PBM binding z-score [19]
CCTAGTTGGTCAAGCTCACACACGCTATAGGTAC | 1.68 | 1.17 | 0.0557 | 0.393 | 0.772 | 0.179 | 0.39 | 0.432 | 1.68 | 1.14 | 0.906 | 0.632 | 1.12 | 0.623 | 0.136 | 0.545 | 0.614 | – | –
CCTCGGAGGACAACCGGAGGTCAGAGCTGCCAGA | -0.468 | 0.238 | -0.802 | -1.28 | 1.17 | 2.33 | 0.578 | 2.46 | 0.0885 | 2.98 | 3.53 | – | 3.47 | 0.243 | 3.14 | 1.3 | 1.41 | 1.86 | 1.9
CCTTACGGGTCAGGGTTATAGCACGGGTGGTACG | 0.748 | 2.22 | -0.0775 | -0.847 | 1.81 | 2.25 | -0.00485 | 3.06 | 0.308 | 3.41 | 2.89 | – | 3.8 | -0.999 | 2.29 | 0.154 | 0.894 | 3.87 | 2.26
CAAACTAGGTCACAGAGGGCAAAGTCCGTGCGTA | 8.48 | 8.83 | 5.61 | 4.71 | 1.95 | 4.26 | 4.07 | 3.86 | 0.666 | 4.54 | 4.14 | 5.05 | 5.61 | 2.45 | 3.87 | 1.55 | 4.18 | – | –
CTTAGTTGGTCAAGGTCACACACGCTATAGGTAC | 4 | 4.92 | 0.864 | 1.4 | 2.76 | 4.35 | 2.79 | 4.4 | 2.07 | 4.35 | 4.53 | 4.9 | 5.2 | 2.05 | 4.43 | 4.65 | 3.96 | – | –
GCTCGGAGGACAAGGTCACAGCTTTGTCCGTAGA | 0.831 | 3.16 | 0.822 | -0.625 | 2.33 | 3.9 | 0.00215 | 4.35 | 0.243 | 4.21 | 3.72 | 4.76 | 4.75 | 1.17 | 3.79 | 3.04 | 1.96 | – | –
TTACCAAGGTTAAAGGTCGTTGATGCACGCCTTG | 2.09 | 4.53 | 0.805 | 0.292 | 2.41 | 5.16 | 0.943 | 6.63 | 0.588 | 3.68 | 3.04 | 5.05 | 3.09 | 1.88 | 3.63 | 0.88 | 2.29 | – | –
CAAACTAGGTCACGAAAGGTCAAAGCCGAATGAC | 8.59 | 8.71 | 2.62 | 1.68 | 7.54 | 6.89 | 3.03 | 7.57 | 4.36 | 5.74 | 5.98 | 8.01 | 8.56 | 2.11 | 5.07 | 2.55 | 3.58 | – | –
